The source of these data is PubChem BioAssay (NCATS).

Results filed as inconclusive are left out. Values without a mark were called inactive. Active and inactive are the calls of the source. The call rests on the fitted dose curve; in most records, active means well fitted curve in the direction sought with a large enough effect; inconclusive means small, poorly fitted or top-dose-only effect, or another doubt; inactive means no such curve, though single readings can be large; an effect the other way counts as inactive or inconclusive. Bridge positions count the residues as written; N and C are the ends. Square brackets hold non-standard residues; d marks the D form. Peptide text beside a SMILES is read from it. * marks the point of attachment. ξ: configuration not given here. Octanoyl(6-Me) = CCC(C)CCCCC(=O)*; ξThr(3R) = C[C@@H](O)C(N)C(=O)O; dDab = NCC[C@@H](N)C(=O)O; Dab = NCC[C@H](N)C(=O)O

Assay [1] in a line: Viability qHTS for spleen associated tyrosine kinase inhibitor (SYKi) naive MV4-11 cells (AID 1963823). Further: nearly all actives have a fitted effect of over 40% in size. Further: potency means the concentration at half of the fitted maximal effect. Conditions: MV4-11 AML viability, CellTiter-Glo luminescence, 72 h; series mostly up to 45 µM. The essentials:
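CellTiter-Glo luminescence, 10 min room-temperature incubation, gave viability. Cells: naive MV4-11 (500/well), treated 72 hr at 37 C, 5% CO2.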
For orientation: In qHTS, concentration-response curves come from the screen itself.

Assay [2] is described as follows: Viability qHTS for spleen associated tyrosine kinase inhibitor (SYKi) drug resistant MV4-11 cells (AID 1963824). Further: nearly all actives have a fitted effect of over 35% in size. Further: potency means the concentration at half of the fitted maximal effect. Conditions: SYKi-resistant MV4-11 viability, CellTiter-Glo, 72 h; series mostly up to 45 µM. An outline of the steps:
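SYK-inhibitor-resistant MV4-11 AML cells were seeded at 500 per well onto compound and cultured 72 hours (37 °C, 5% CO2). CellTiter-Glo was then added, and after 10 min at room temperature, luminescence gave viability.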

A short description of assay [3]: Quantitative highthroughput screen to assess conditional lethalithy of NOMO1 cells grown in RPMI1640 with untreated serum (RPMI+s) (AID 1963876). Further: nearly all actives have a fitted effect of over 35% in size. Further: potency means the concentration at half of the fitted maximal effect.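 On Viability: 100% = DMSO wells and 0% = empty wells without cells.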 Conditions: NOMO1 AML cells in RPMI+serum, CellTiter-Glo viability, 48 h; series mostly up to 45.8 µM. An outline of the steps:
(§1)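 Each medium arm—HPLM with 10% dialyzed FBS, or RPMI1640 with 5 mM glucose and 10% untreated or dialyzed FBS—was screened against an 11-point, 3-fold compound titration for 48 h at 37 °C, with CellTiter-Glo luminescence as endpoint.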
A general note: Cellular ATP, detected with luciferase, serves as a proxy for viable cell number.

The nature of assay [4]: Quantitative highthroughput screen to assess conditional lethalithy of NOMO1 cells grown in RPMI1640 with dialyzed fetal bovine serum (RPMI+ds) (AID 1963877). Further: nearly all actives have a fitted effect of over 30% in size. Further: potency means the concentration at half of the fitted maximal effect.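 On Viability: 100% = DMSO control wells and 0% = empty wells.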 Conditions: NOMO1 in RPMI+dialyzed FBS viability, ATP luminescence, 48 h; series mostly up to 45.8 µM. An outline of the steps: as §1
Assay [5] in a line: Quantitative highthroughput screen to assess conditional lethalithy of NOMO1 cells grown in Human Plasma-Like Medium with dialyzed fetal bovine serum (HPLM+ds) (AID 1963878). Further: nearly all actives have a fitted effect of over 35% in size. Further: potency means the concentration at half of the fitted maximal effect.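 On Viability: 100% = DMSO wells and 0% = empty wells on each plate.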 To be noted: NOMO1 AML cells in HPLM+ds, CellTiter-Glo viability, 48 h; series mostly up to 45.8 µM. An outline of the steps: as §1
The nature of assay [6]: Quantitative highthroughput screen to assess conditional lethalithy of P12 Ichikawa cells grown in Human Plasma-Like Medium with dialyzed fetal bovine serum (HPLM+ds) (AID 1963879). Further: nearly all actives have a fitted effect of over 35% in size. Further: potency means the concentration at half of the fitted maximal effect. Conditions: ATP luminescence, 48 h; Potency: viability; series mostly up to 45.8 µM. The essentials:
as §1

The nature of assay [7]: Quantitative highthroughput screen to assess conditional lethalithy of SEM cells grown in Human Plasma-Like Medium with dialyzed fetal bovine serum (HPLM+ds) (AID 1963882). Further: nearly all actives have a fitted effect of over 35% in size. Further: potency means the concentration at half of the fitted maximal effect. Conditions: SEM B-ALL cells in HPLM+ds, CellTiter-Glo viability, 48 h; series mostly up to 45.8 µM. An outline of the steps: as §1
Assay [8] in a line: Quantitative highthroughput screen to assess conditional lethalithy of SEM cells grown in RPMI1640 with dialyzed fetal bovine serum (RPMI+ds) (AID 1963884). Further: nearly all actives have a fitted effect of over 35% in size. Further: potency means the concentration at half of the fitted maximal effect.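 On Viability: 100% = DMSO control wells and 0% = empty wells without cells.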 To be noted: SEM B-ALL cells, RPMI+dialyzed FBS, CellTiter-Glo viability, 48 h; series mostly up to 45.8 µM. An outline of the steps: as §1
Assay [9] can be described thus: Cellular viability qHTS for adrenocortical cancer (ACC) cell line SW-13 (AID 1963989). Further: nearly all actives have a fitted effect of over 65% in size. Further: potency means the concentration at half of the fitted maximal effect.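 On activity (max response): cells grown in serum-free medium with ITS supplement; on the % scale 0 is the no-effect control and ±100 the full control effect.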 Conditions: SW-13 ACC cells viability, CellTiter-Glo, 48 h; activity (max response): stronger effect = lower value. The essentials:
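Viability was read as CellTiter-Glo luminescence after 48 h compound treatment (up to 46 uM final) of SW-13 cells grown serum-free; titration curves were fit with a four-parameter logistic model to give IC50 and efficacy.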

Assay [10] can be described thus: Quantitative highthroughput screen to assess conditional lethalithy of P12 Ichikawa cells grown in RPMI1640 with dialyzed fetal bovine serum (RPMI+ds) (AID 1963880). Further: nearly all actives have a fitted effect of over 35% in size. Further: potency means the concentration at half of the fitted maximal effect.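 On Viability: 100% = DMSO wells and 0% = empty wells on each plate.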 Conditions: ATP luminescence, 48 h; Potency: P12-Ichikawa viability; series mostly up to 45.8 µM. An outline of the steps:
as §1

A short description of assay [11]: Quantitative highthroughput screen to assess conditional lethalithy of SEM cells grown in RPMI1640 with unreated serum (RPMI+s) (AID 1963883). Further: nearly all actives have a fitted effect of over 35% in size. Further: potency means the concentration at half of the fitted maximal effect.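 On Viability: 100% = DMSO wells and 0% = empty wells without cells.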 Conditions: SEM B-ALL cells, CellTiter-Glo viability, 48 h; series mostly up to 45.8 µM. An outline of the steps:
as §1

Assay [12] in a line: Cellular viability qHTS for adrenocortical cancer (ACC) cell line NCI-H295R (AID 1963990).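 Further: 0% = DMSO only wells and -100% = full killing with cytotoxic reference compound; nearly all actives have a fitted effect of over 60% in size.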 To be noted: CellTiter-Glo ATP luminescence, 48 h; series mostly up to 46.1 µM. An outline of the steps: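 CellTiter-Glo ATP luminescence, read 48 h after compound addition, measured viability of NCI-H295R adrenocortical cells grown serum-free with ITS. Final concentrations spanned up to 46 uM. Data normalized to DMSO and doxorubicin, fitted for IC50 and maximal response.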

The nature of assay [13]: Quantitative highthroughput screen to assess conditional lethalithy of P12 Ichikawa cells grown in RPMI1640 with untreated serum (RPMI+s) (AID 1963881). Conditions: ATP luminescence, 48 h; Potency: viability; series mostly up to 45.8 µM. An outline of the steps: as §1

In the case of `C[C@@H](NC(=O)c1ncnc(N)c1Cl)c1ncc(C(=O)Nc2cc(C(F)(F)F)c(Cl)cn2)s1`, the Potency is 9.2 µM (active) in assay [1], 16.6 µM (active) in assay [2], 16.6 µM (active) in [5] and 20 µM (active) in assay [9]. Moreover, the Potency entry in assay [3], in [4], in [6], in assay [7] and in [8] was “inactive” each time.
In the case of `CCC(C)CCCCC(=O)N[C@@H](CCN)C(=O)NC(C(=O)N[C@H](CCN)C(=O)N[C@@H]1CCNC(=O)C([C@@H](C)O)NC(=O)[C@@H](CCN)NC(=O)[C@@H](CCN)NC(=O)[C@@H](CC(C)C)NC(=O)[C@H](Cc2ccccc2)NC(=O)[C@H](CCN)NC1=O)[C@@H](C)O` (stereo partly drawn) ({Octanoyl(6-Me)}-[Dab][ξThr(3R)][dDab][dDab][Dab]F[dL][dDab][dDab][ξThr(3R)]; lactam 4-C), the Potency entry in assay [1], in [2], in assay [3], in [4], in [5] and in [6] was “inactive” in each case. For the same compound, the Potency entry in assay [10], in assay [11] and in assay [12] was “inactive” each time. For the same compound, the activity (max response) in assay [9] is 3.16%.
Regarding `Cc1ccccc1-n1c(Cn2nc(-c3cccc(O)c3)c3c(N)ncnc32)nc2cccc(C)c2c1=O`, the Potency was 6.61 µM (active) in [1]; 11.6 µM (active) in [2]; 1.18 µM (active) in assay [3]; 2.35 µM (active) in assay [4]; 1.66 µM (active) in [5]; 2.96 µM (active) in assay [6]. Moreover, the Potency entry in assay [7], in assay [11] and in assay [8] was “inactive” throughout. Further, the activity (max response) in assay [9] was -11.8%.
Consider `C=CC(=O)N1CCc2ccc(-n3c(=O)ccc4cnc5ccc(-c6cnn(C)c6)cc5c43)cc21`, for which the Potency in assay [1] is 0.632 µM (active); in assay [2], 0.091 µM (active); in [3], 7.43 µM (active); in [4], 4.69 µM (active); in assay [5], 3.72 µM (active); in [10], 7.43 µM (active). In addition, the Potency is 7.43 µM (active) in [13], 3.32 µM (active) in assay [7], 3.32 µM (active) in assay [11] and 3.32 µM (active) in [8].
